aSyn 5UTR act – Activators working through SNCA 5'UTR binding (MLPCN); alpha-synuclein 5'UTR reporter, activators screen; activity score, % (tested at 7.5 µM), hits read low; 7.1% of 300,000 active; in the data active means activity score below about -60%
* marks the source's active call; other numbers are inactive results. A selection follows.

SMILES	aSyn 5UTR act
CC(C)(C)c1ccc(-c2noc(CCC(=O)Nc3cccnc3)n2)cc1	77
CC(/C=N/Nc1nc2ccccc2[nH]1)=C\c1ccccc1	-70*
Cc1ccc(OCCSc2nc(N)cc(N)n2)cc1	-120*
Nc1ccc(-c2nc3c(Cl)cc(N)cc3[nH]2)cc1	85
CCOC(=O)C1=C(COC(=O)/C=C/c2ccccc2Cl)NC(=O)NC1C (centres undefined)	-70*
COc1ccc(-c2nnc(SC(C)C(=O)Nc3ccc4c(c3)OCCO4)o2)cc1 (centres undefined)	-101*
COc1ccccc1-c1ccc(NC2CCCC2)nn1	-120*
Cc1ccc2oc(=O)c(/C=C(\O)c3cccs3)nc2c1	-148*
O=[N+]([O-])c1cccc(/C=N/N2CCN(Cc3ccccc3)CC2)c1	-115*
S=C(NCCc1ccccc1)N1CCc2ccccc2C1	-101*
Cc1[nH]c2ccccc2c1/C=C/c1nc2ccccc2c(=O)n1CCO	-62*
CC(=O)n1c2ccccc2c2nc3ccccc3nc21	-98*
Cc1ccccc1COc1ccc(/C=N/NC(=O)c2nnn(-c3nonc3N)c2CN2CCC(C)CC2)cc1	-78*
CC(C)(CO)NC(=O)c1ccc2c(c1)C(=O)c1ccccc1-2	-96*
O=C(COc1ccccc1)NCCSCc1ccccc1Cl	-64*
CCC(=O)Nc1cc2nn(-c3ccc(C)cc3)nc2cc1C	80
COc1nc(NCc2ccco2)nc(NC2CCCCC2)n1	-94*
O=C(N/N=C/c1ccc(O)cc1)Nc1cccc2nsnc12	-73*
Cc1cccc(/C(N)=N/OC(=O)Cc2ccccc2)c1	-142*
Cc1ccc(C(=O)Nc2nc(C)c(C(=O)N(C)C)s2)o1	-77*
O=C(CCNc1cc(Cl)cc(Cl)c1)c1cccs1	-94*
Oc1ccccc1C1=Nc2ncnn2C(c2ccccc2)C1 (centres undefined)	-68*
O=C(/C=C/Nc1ccc(Nc2ccccc2)cc1)c1cccs1	-170*
Cc1noc(C)c1C(=O)Nc1nc2ccc(S(C)(=O)=O)cc2s1	-70*
Cc1nc2nc(-c3cccnc3)nn2c(C)c1Cl	-74*
SMILES	aSyn 5UTR act
NS(=O)(=O)c1ccc(C(=O)Nc2ccc(-c3nc4cccnc4s3)cc2)cc1	-121*
Cc1csc(=O)n1CC(=O)OCc1cccc2ccccc12	-90*
CCOC(=O)c1cc(C(=O)Nc2ccc(C)c(F)c2)nn1C	-224*
CC1CCc2c(sc(NC(=O)COC(=O)C3CCCO3)c2C#N)C1 (centres undefined)	-68*
COc1ccc2c(c1)Cc1sc(NC(=O)c3ccco3)nc1-2	-265*
CCc1nnc2c3cnn(-c4ccccc4)c3ncn12	-183*
C=CCOn1c(=O)c(-c2cc3ccccc3o2)[n+]([O-])c2ccccc21	-144*
O=C(COC(=O)/C=C/c1ccccc1Cl)NCCNC(=O)COC(=O)/C=C/c1ccccc1Cl	-63*
COc1ccc(NC(=O)Nc2cccs2)cc1OC	-82*
COc1cc(/C=N/NC(=O)c2cccc([N+](=O)[O-])c2)ccc1OCc1ccccc1	-135*
COc1ccc(C)cc1Nc1c2c(nc3ccccc13)CCC2	68
COc1ccc(-c2n(CC(=O)OC3CC(C)CCC3C(C)C)c3ccccc3[n+]2C)cc1 (centres undefined)	101
Nc1ccc2oc(-c3ccccc3Cl)nc2c1	57
C=CCn1c(=O)/c(=C2/Sc3cc(OC)ccc3N2C)s/c1=C1\C(=O)N(CC)C(=S)N1C	-98*
CN(C)Cc1c(C(=O)N/N=C/c2ccccc2OCc2c(F)cccc2Cl)nnn1-c1nonc1N	-72*
Cc1cccc(C(=O)NC(C(=O)Nc2nc(-c3ccccn3)cs2)C(C)C)c1 (centres undefined)	81
COc1ccc2cc(C(=O)N3CCN(C)CC3)[nH]c2c1	-154*
COc1ncccc1-c1nnn(-c2ccc(Cl)nc2)n1	-74*
Nc1cnc(-c2ccccc2)nc1Cl	-63*
CC(=O)Nc1nc(-c2ccc3c(c2)CC(C)N3C(=O)C2CC2)c(C)s1 (centres undefined)	-295*
c1ccc2c(c1)Cn1nc(Cc3nc4c(s3)CCCC4)nc1-2	-79*
CC(C)(C)C(=O)NC(=S)Nc1sc2c(c1C#N)CCCCC2	-106*
CCOc1cc(-c2nc3ccccc3s2)ccc1O	-98*
C/[N+]([O-])=C/c1c(OCc2ccc(Cl)cc2Cl)ccc2ccccc12	-72*
CC1CCCCN1C(=O)CSc1nnc(-c2ccco2)o1 (centres undefined)	-136*
SMILES	aSyn 5UTR act
CC(C)n1c(SCC(=O)N2c3ccccc3Sc3ccccc32)nc2c1c(=O)n(C)c(=O)n2C	58
COCc1cc(C)nc2sc(C(=O)NN)c(-n3cccc3)c12	71
CCOc1ccc(C(=O)Oc2ccc(NC(C)=O)cc2)cc1	80
Cc1cccc(-n2ncc3c(N4CCCc5ccccc54)ncnc32)c1	-123*
O=C(C1=C(O)C(=O)N(c2ncccn2)C1c1ccc(Cl)c(Cl)c1)c1ccco1 (centres undefined)	-81*
CC(CNS(=O)(=O)c1cc(Cl)ccc1Cl)CN(C)C (centres undefined)	-159*
O=C(COc1ccccc1)Nc1ccccc1Cl	-165*
CN(C)c1ccc(C(=O)c2ccccc2C(=O)O)cc1[N+](=O)[O-]	-77*
Nc1ccc2nc(-c3ccccc3)[nH]c2c1	-126*
C(=N\N1CCN(c2ccccn2)CC1)/c1ccccn1	-115*
COc1ccc(-c2cc(-c3ccc(C)cc3)n[nH]2)c(O)c1	-144*
COc1ccc(-c2nn(-c3ccccc3)cc2C(=O)NC(=S)NNC(=O)c2ccncc2)cc1	73
COc1ccc(-c2cn3cc(Br)cnc3n2)cc1	-123*
C=CCOc1cccc(CNc2cccc(C(=O)O)c2)c1	-77*
CC(Cc1cccs1)NC(=O)Nc1ccc(Cl)c(Cl)c1 (centres undefined)	-90*
CCOc1ccc(-c2nc(-c3ccccc3)no2)cc1OCC	-137*
O=C(Nc1ccccc1[N+](=O)[O-])c1ccc(S(=O)(=O)N2CCCC2)cc1	-131*
O=C(COc1ccc2oc(-c3ccccc3)cc(=O)c2c1)NCc1ccco1	-127*
Cc1nc(CNC(=O)c2cc(COc3c(F)cccc3F)on2)cs1	41
Cc1cccc(NC(=O)c2cccs2)n1	-116*
COCCCNC(=O)/C=C1\Sc2ccccc2N(Cc2ccccc2F)C1=O	-94*
Fc1ccccc1CSc1nnnn1-c1ccc2c(c1)OCO2	-65*
Cc1cccc(NC(=O)COc2ccc(Br)cc2)n1	-71*
O=S(=O)(NCC1(N2CCOCC2)CCCCC1)c1ccccc1Cl	-91*
CC1CCN(c2oc(-c3ccccc3Cl)nc2C#N)CC1	-144*
SMILES	aSyn 5UTR act
Cc1ccc(N/C(=C\C(=O)c2ccccc2)C(=O)O)cc1	-158*
Cc1cc(C)n2cc(-c3ccc(Cl)cc3)c(C(=O)O)c2n1	-99*
COc1ccc(NC(=O)Nc2cnccn2)cc1	-80*
O=C(Nc1ccc(N2CCOCC2)c(Cl)c1)C1CCCCC1	-69*
Brc1ccc2nc(CSc3ncn[nH]3)cn2c1	-68*
CC1(C)SC(=S)N(NC(=O)Nc2cccc3ccccc23)C1N(O)C(=O)Nc1ccccc1 (centres undefined)	-88*
CCOc1ccc2nc(N3CCC(C(=O)N4CCN(c5ncccn5)CC4)CC3)sc2c1	-75*
CCCCCc1ccc(-c2cn(Cc3ccc(C(=O)c4ccccc4)cc3)nn2)cc1	-138*
COC(=O)c1sccc1NC(=O)COc1ccccc1Cl	-132*
O=c1oc(-c2ccccc2)nc2sc3c(c12)CCCC3	-103*
N/C(=N\NC(=O)c1ccc(Cl)cc1)c1cnccn1	-67*

Screens (PubChem)
